Compound activity as filed in PubChem BioAssay.
697 NFkB inh: inhibitors of PMA/ionomycin-induced NF-kB reporter, 697 cells, primary screen, B-cell NF-kB inhibitor project, cell-based, luminescence, uHTS; 697 B-cell NF-kB luciferase reporter, 16 h; inhibition, % at 4 µM; 0.33% of 330,000 active; AID 435022, 2010; in the data active means inhibition above about 35%
CSC inhib: cancer stem cell viability inhibitors, primary screen, luminescence; cancer stem cell-like cells viability; inhibition, % at 7.5 µM; 1.1% of 300,000 active; AID 2717, 2010; in the data active means inhibition above about 75%; tested in HMLE shEcad cells
Mdm2-MdmX inh: inhibitors of human Mdm2-MdmX association, primary screen, cell-based, luminescence, split luciferase, SaOS-2, uHTS; SaOS-2 split-luciferase Mdm2/MdmX complementation; inhibition, % at 8 µM; 3% of 330,000 active;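 active means inhibition of at least 50% at 8 µM in the primary screen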
Target sequence (O15151 whole entry, looked up): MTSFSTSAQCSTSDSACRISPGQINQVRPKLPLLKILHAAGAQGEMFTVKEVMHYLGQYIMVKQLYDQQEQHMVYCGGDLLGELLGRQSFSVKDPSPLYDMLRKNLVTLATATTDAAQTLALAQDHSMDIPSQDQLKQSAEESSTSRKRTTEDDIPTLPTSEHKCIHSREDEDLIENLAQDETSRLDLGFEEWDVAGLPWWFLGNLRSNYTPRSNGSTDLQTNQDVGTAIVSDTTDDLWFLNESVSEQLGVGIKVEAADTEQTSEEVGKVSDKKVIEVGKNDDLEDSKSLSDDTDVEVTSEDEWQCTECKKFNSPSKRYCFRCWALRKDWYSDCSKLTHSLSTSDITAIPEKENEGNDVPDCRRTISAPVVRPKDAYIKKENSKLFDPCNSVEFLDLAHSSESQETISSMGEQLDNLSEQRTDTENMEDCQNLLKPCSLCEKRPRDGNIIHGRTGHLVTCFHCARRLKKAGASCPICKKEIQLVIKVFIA
Target sequence (Q00987 whole entry, looked up): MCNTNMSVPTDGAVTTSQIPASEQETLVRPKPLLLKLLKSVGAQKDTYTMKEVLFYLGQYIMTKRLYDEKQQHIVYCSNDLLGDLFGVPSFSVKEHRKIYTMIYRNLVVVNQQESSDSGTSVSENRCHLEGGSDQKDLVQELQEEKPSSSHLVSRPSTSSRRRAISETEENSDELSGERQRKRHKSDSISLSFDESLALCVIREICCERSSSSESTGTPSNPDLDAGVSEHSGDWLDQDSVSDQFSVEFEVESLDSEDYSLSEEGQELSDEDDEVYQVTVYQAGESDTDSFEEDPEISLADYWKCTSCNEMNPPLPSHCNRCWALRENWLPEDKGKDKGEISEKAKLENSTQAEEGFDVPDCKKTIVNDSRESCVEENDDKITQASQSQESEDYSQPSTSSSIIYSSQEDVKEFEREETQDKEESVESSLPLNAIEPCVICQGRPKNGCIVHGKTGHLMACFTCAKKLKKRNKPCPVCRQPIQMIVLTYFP
Gli-Sufu antag: Gli-Sufu pathway antagonists, primary screen, luciferase luminescence, Sufu-KO-LIGHT cells, uHTS | AID 588413, 2011 | 0.74% of 340,000 active | inhibition, % at 5 µM | Sufu-KO-LIGHT fibroblasts, Gli luciferase reporter luminescence;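 active means inhibition above about 55%, limit read from the data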
Beta apoptosis: inhibitors of cytokine-induced beta cell apoptosis, primary screen, luminescence; INS-1E cytokine-induced death, ATP luminescence, 48 h; percent of positive-control rescue, neutral wells zero; AID 435005, 2010; protection from apoptosis, % (concentration not given with the values); 0.8% of 300,000 active;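 active means Every replicate reaches about 75%, or at least half do and their mean reaches it too, limit read from the data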;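 further: higher means more ATP so stronger rescue from cytokine killing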
Jurkat NFkB inh: inhibitors of induced NF-kB luciferase reporter, primary screen, TCR NF-kB activation inhibitor project, cell-based, luminescence, uHTS; Jurkat, PMA/ionomycin-induced NF-kB luciferase reporter; inhibition, % at 4 µM; 0.53% of 330,000 active; in the data active means inhibition above about 50%
Mdm2 MdmX conf: Mdm2-MdmX complex disruptors, retested hits, confirmation, luminescence, single concentration. shares compounds with Mdm2-MdmX inh. Mdm2-MdmX binding, luminescent assay. inhibition, % at 8 µM. 55% of 10,000 active. AID 489028, 2010; in the data active means inhibition above about 40%
Full FLuc ctr: full-length luciferase signal inhibition, confirmation, counter-screen for Mdm2/MdmX interaction inhibitor project, cell-based, single concentration, SaOS-2; 77% of 6,200 active; inhibition, % at 8 µM; shares compounds with Mdm2-MdmX inh; SaOS-2 full-length luciferase counterscreen, luminescence;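 active means mean inhibition at 8 µM reaching about 37%, which flags the compound as non-specific, limit read from the data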;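 further: p53-null SaOS-2 cells with luciferase driven by a doxycycline-inducible promoter; compound on cells about two nights before reading with doxycycline added after day one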
Large screens that a line does not name were inactive (follow-up assays come after a bar, where shown). Hits are enriched below; roughly 4.5% of the tested compounds scored in any of these assays.

CNC(=S)N(CCc1cccc(C)c1)Cc1cc2cc(OC)c(OC)cc2[nH]c1=O	none
N#Cc1ccc(-c2cccnc2)nc1SCC(=O)Nc1sc2c(c1C#N)CCC2	none
CCCn1c(=O)c(C(=O)NCC2CCCO2)c(O)c2ccccc21 (stereo not given)	Mdm2-MdmX inh 67 | Mdm2 MdmX conf inactive
On1onc2c3cc(-c4ccccc4)nc3ccc21	Mdm2-MdmX inh 69, Gli-Sufu antag 65, Beta apoptosis 101 | Mdm2 MdmX conf 58 | Full FLuc ctr 65
CCOc1ccccc1/C=C/c1onc(C)c1S(=O)(=O)N1CCC(C(=O)N2CCCCCC2)CC1	none
O=S(=O)(c1ccc(Cl)cc1)N1CCN(C(=S)NCC2CCCO2)CC1 (stereo not given)	none
COc1cccc(/C=N/NC(=O)c2cc(-c3cccn3C)n[nH]2)c1O	CSC inhib 87.2, Mdm2-MdmX inh 53.1 | Mdm2 MdmX conf 63.5 | Full FLuc ctr inactive
Oc1ccc(C[C@H]2CNCCN2CCC23CC4CC(CC(C4)C2)C3)cc1	Mdm2-MdmX inh 58 | Mdm2 MdmX conf inactive
COc1ccc2c(c1)CC/C(=C\Nc1ccc3c(c1)OCO3)C2=O	none
COc1ccc(-c2sc(Nc3ccccc3)n[n+]2-c2ccc(F)cc2)cc1Br	none
CCOc1cc(/C=N/NC(=O)c2ccc(=O)n(C)c2)ccc1O	none (no result: CSC inhib)
CCOC(=O)Cc1ccc(NC(=O)c2ccccc2Br)cc1	none
Cc1cc(C)c2c(CCl)cc(=O)oc2c1	Mdm2-MdmX inh 70 | Mdm2 MdmX conf 61 | Full FLuc ctr 100
CC(NC(=O)N1CCN(c2ccccc2F)CC1)c1ccc(F)c(F)c1 (stereo not given)	none
COc1ccccc1/C=C/C(=O)OCC(=O)Nc1ccc(Cl)cn1	Mdm2-MdmX inh 55 | Mdm2 MdmX conf 51 | Full FLuc ctr 60
O=C(COC(=O)/C=C/C(=O)OCC(=O)NC12CC3CC(CC(C3)C1)C2)NC12CC3CC(CC(C3)C1)C2	Mdm2-MdmX inh 94 | Mdm2 MdmX conf inactive | Full FLuc ctr 68
CCCC(=O)N/C(N)=N/c1nc(C)c2cc(C)ccc2n1	none
CC(NC(=O)c1cc(-c2ccc(Br)cc2)on1)c1ccccc1 (stereo not given)	Mdm2-MdmX inh 54 | Mdm2 MdmX conf inactive
CCN(CC)CCN1C(=O)c2cccc3cc(N)cc(c23)C1=O	none
Cc1cccc(-n2ncc3c(NCc4ccccc4)ncnc32)c1	none
CCn1c(SCC(=O)c2c(N)n(C3CC3)c(=O)[nH]c2=O)nc2cc(S(N)(=O)=O)ccc21	none
CC1CC1C(=O)OCC(=O)N(C)c1c(N)n(Cc2ccccc2)c(=O)[nH]c1=O (stereo not given)	none
COc1ccc(C2CC(=O)N(C)c3ccccc3S2)cc1OC (stereo not given)	Mdm2-MdmX inh 53 | Mdm2 MdmX conf inactive
Nc1nc(N)nc(-c2cc(O)ccc2O)n1	Mdm2-MdmX inh 87.5 | Mdm2 MdmX conf 94.8 | Full FLuc ctr 54.8
Cc1ccc(C)c(Cn2c(C)nc3c(sc(=S)n3-c3ccccc3)c2=O)c1	Mdm2-MdmX inh 60 | Mdm2 MdmX conf inactive
COc1cc(Cl)c(NC2=CC(=O)C(=O)c3ccccc32)c(OC)c1	CSC inhib 110, Mdm2-MdmX inh 53, Beta apoptosis 105 | Mdm2 MdmX conf 59 | Full FLuc ctr 50
COc1ccc(-c2cn[nH]c2-c2ccc(OCc3ccccc3)cc2O)cc1OC	Mdm2-MdmX inh 53 | Mdm2 MdmX conf 55 | Full FLuc ctr 43
CCOC(=O)N1CCN(C(=O)c2ccc(Cn3c(=S)[nH]c4cc5c(cc4c3=O)OCO5)cc2)CC1	none (no result: CSC inhib)
COc1cc(Cl)c(NS(=O)(=O)c2ccc(-c3ccc(=O)[nH]n3)o2)c(OC)c1	none
